zVAD death inh: L929 zVAD cell death inhibition; L929 zVAD necroptosis rescue, ATP luminescence, 24 h; with zVAD 60 µM; viability rescue, % at 10 µM; 220,000 compounds, 0.38% hits; AID 1377;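 active = activation, scaled between plate controls, above about 75%, limit read from the data; inactive = activation under that limit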;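 also: 0% = zVAD with DMSO and 100% = DMSO alone without zVAD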
14-3-3 Bad inh: disrupts binding of bovine 14-3-3 zeta to phospho-Bad peptide; P63103; TR-FRET 14-3-3zeta/Dy647-pBad peptide displacement, 1 h; inhibition, % at 21.7 µM; 220,000 compounds, 0.71% hits; AID 781;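 active = inhibition above about 70%, limit read from the data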;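 also: 0% = full 14-3-3 plus peptide FRET controls and 100% = background without 14-3-3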
Target sequence (P63103 whole entry, looked up): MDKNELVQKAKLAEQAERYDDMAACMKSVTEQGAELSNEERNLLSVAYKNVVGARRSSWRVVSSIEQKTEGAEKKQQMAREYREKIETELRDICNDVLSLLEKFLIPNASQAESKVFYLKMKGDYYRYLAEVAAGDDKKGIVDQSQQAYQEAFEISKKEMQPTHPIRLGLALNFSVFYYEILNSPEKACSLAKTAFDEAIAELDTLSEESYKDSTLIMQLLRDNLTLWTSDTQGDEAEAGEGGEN
TNF necrop inh: TNF-alpha cell death inhibition in Jurkat FADD-/- cells; 220,000 compounds, 0.068% hits; activation (protection from cell death), % at 10 µM; Jurkat FADD-/- TNF necroptosis rescue, ATP luminescence, 24 h; 0 = TNF only, 100 = no-TNF cells;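 active = activation, meaning protection from cell death, of at least 50% relative to plate controls; inactive = activation below 50%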;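 also: necroptosis triggered by 40 ng/mL TNF-alpha added together with compound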
Efa HMGR inh: E. faecalis class II HMG-CoA reductase inhibition; purified E. faecalis HMGR, NADPH absorbance 340 nm kinetic; inhibition, % at 10 µM; 190,000 compounds, 0.41% hits;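 active = inhibition above a set limit, the median over all tested compounds plus 3 SD, cut at about 9.5% in these data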;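 also: enzyme runs in reverse so mevalonate oxidation gives rising NADPH absorbance; 0% = complete reaction with DMSO and 100% = background rate lacking mevalonate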
Calpain2 inh: inhibitors of pig calpain II. purified calpain II, fluorogenic peptide substrate, 30 min. inhibition, % at 16 µM. 220,000 compounds, 0.37% hits;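 active = inhibition above about 50%, limit read from the data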
ROMK mod: modulators of human ROMK potassium channel | Tet-inducible ROMK, thallium flux fluorescence; actives lie on both sides | B-score at 10 µM | 130,000 compounds, 2% hits | AID 1918;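 active = signal ratio slope over the read window, or its plate-corrected B-score, at least 3 SD from the plate mean, either direction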;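 also: B-score of the F/F0 ratio slope over 7 to 12 s after thallium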
An asterisk follows results filed as active; nt = no result shown; [ ] = dose if it differs, or a comment. Only some compounds are listed: those with a hit (about 3% of all), similar ones and a draw of the others.

SMILES	zVAD death inh	14-3-3 Bad inh	TNF necrop inh	Efa HMGR inh	Calpain2 inh	ROMK mod
Cc1[nH]n(-c2ncc(-c3ccccc3)s2)c(=O)c1C(c1ccc(Cl)cc1)C(C#N)C#N (centres undefined)	0	-16	1	2	-50	-2.3
COc1cccc(NC(=S)NCCC(c2ccccc2)c2ccccc2)c1	0	-9	-12	0	56*	nt
O=C(NCC1CCCN(C(=O)c2cscn2)C1)c1ccccc1Cl (centres undefined)	11	-3	1	10*	-32	0.91
Cc1cc(CCC(=O)O)c(C)cc1CCC(=O)O	0	83*	0	-3	-35	-0.28
O=C(CN1CCCCCC1)N/N=C/c1cccc(Cl)c1Cl	3	15	4	2	-2	nt
O=C(O)CNC(=O)c1nc(-c2ccccc2)n(-c2ccccc2)n1	1	-15	3	-7	10	nt
COc1ccc(OC)c(-c2cc(C(=O)Nc3ccc(F)cc3F)no2)c1	1	88*	-1	-2	-19	0.51
CC(C)Nc1nnc(Sc2ccc(Cl)cc2[N+](=O)[O-])s1	1	-11	0	-2	71*	nt
CCCC(c1nnnn1Cc1ccccc1)N1CCN(c2ccccc2OC)CC1 (centres undefined)	0	84*	0	0	10	nt
CN(C)Cc1c(O)ccc2c3c(c(=O)oc12)CCCCC3	0	7	0	-5	-487	0.94
Cc1ccc(C(=O)Nc2ccc([N+](=O)[O-])cn2)o1	2	-2	0	-6	17	1.2
Cn1cc([N+](=O)[O-])c(C(=O)Nc2ccc(C3CCCCC3)cc2)n1	-2	-4	2	11*	-6	-0.41
CCOC(=O)CSc1ncnc2c1cnn2-c1ccc(Cl)cc1	0	85*	-4	-3	-4	1.1
COc1cc(CN(C)CCc2ccccn2)cc(OC)c1OC	2	73*	2	3	13	nt
CCOC(=O)C1CCCN(S(=O)(=O)c2cccs2)C1 (centres undefined)	0	-2	-2	-6	57*	0.021
O=C(NCc1cccc(Cl)c1)c1ccc(-c2csnn2)cc1	5	-6	8	nt	-4	nt
Cc1cc(C)n2nc(SCc3nnc(SCc4ccccc4Cl)s3)nc2n1	0	-14	-1	-4	50*	0.28
C=C(C)COc1ccc(-c2[nH]ncc2Oc2ccccc2OCC)c(O)c1	2	-3	0	1	45	0.2
COc1ccccc1/C=c1\sc2nc(-c3cccs3)nn2c1=O	0	nt	-1	nt	nt	nt
CCN(CC)Cc1c(C(=O)N2CCc3ccccc3C2)nc2ccc(Cl)cn12	-2	-1	1	17*	-20	0.82
CCc1nn(C)c(N)c1C	0	-3	-1	-4	-18	0.33
O=C(NCc1n[nH]c(=S)n1-c1cccc(Cl)c1)c1cccs1	0	-9	0	-4	-15	-0.39
CCCCn1c(-c2csc3c2CCC(C)C3)n[nH]c1=S (centres undefined)	1	-8	-4	1	66*	nt
COc1ccc(-c2cc(C(=O)Nc3cc(C)on3)no2)cc1OC	2	-8	1	-5	-76	-0.75
O=C(NCCc1csc(-c2cccnc2)n1)c1ccc(Br)o1	3	-9	-1	-3	99*	nt
Cc1cccc2cc(/C=C3\N=C(c4ccccc4)OC3=O)c(N3CCOCC3)nc12	2	6	0	-4	-134	-5*
CCOC(=O)/C(C#N)=C/c1ccc(SC)cc1	1	-18	-1	14*	6	-0.07
Clc1ccc(OCc2cn3cccnc3n2)c2ncccc12	0	nt	0	-1	-154	0.039
O=C(CSc1nc(-c2ccc(F)cc2)nc2c1Cc1ccccc1O2)Nc1cccc(C(=O)O)c1	5	95*	-1	0	59*	0.56
